# According to the supplement of paper PMC9135407:
# Several values for one entry are separate records, joined by “and”; a condition that tells them apart may be missing. Identical values can stand only once. Counter-ions that a name gives are not always drawn. About 620 (11%) of roughly 5,800 compounds showed activity. Shown is part of a subset that was picked to be rich in actives. A number with no mark means an inactive call.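 How the source made its calls: active = score above a cut-off or among the top three wells of a plate; in these data no inactive exceeds 0.85.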
# Tested on: primary human hepatic stellate cells (donor 1)
# Assay: scaled lipid accumulation score (0 = DMSO-like, 1 = nortriptyline-like); higher = stronger HSC inactivation (lipid re-accumulation), active = hit call of the paper
# Conditions: 48 h
# [1] = library stock concentration: 10 mM
# [2] = library stock concentration: 3.33 mM
# [3] = library stock concentration: 1 mM
# [4] = library stock concentration: 80 uM
# [5] = library stock concentration: 400 uM
# [6] = library stock concentration: 2 mM
structure (smiles),measurement,setting,value
CS(=O)(=O)O.Cc1ccc2c(c1)c1c3n2CCNC3CCC1 (centres undefined) [Pirlindole mesylate],scaled lipid accumulation score,[1],0.93 (active)
Cc1ccc2c(c1)c1c3n2CCNC3CCC1 (centres undefined) [Pirlindole mesylate],scaled lipid accumulation score,,0.472
c1cc2c(cc1C1CCCCC1)c1c3n2CCNC3CCC1 (centres undefined) [Tetrindole mesylate],scaled lipid accumulation score,[1],≤ 0
Cc1cncc2cccc(S(=O)(=O)N3CCCN(C(=O)CN)C[C@@H]3C)c12 [Rho Kinase Inhibitor IV],scaled lipid accumulation score,[2],≤ 0
C=CCN(C)CCCCCCOc1ccc(C(=O)c2ccc(Br)cc2)c(F)c1,scaled lipid accumulation score,[3],0.116
CCCCC/C=C\C/C=C\CCCCCCCC(=O)OCC(COC(=O)CCCCCCCCCCCCCCC)OC(=O)CCCCCCC/C=C\CCCCCCCC (racemic) [1-Palmitoyl-2-oleoyl-3-linoleoyl-rac-glycerol],scaled lipid accumulation score,[3],0.03
OC1C[C@@H]2[C@@H](CC[C@@H](O)CCc3ccccc3)[C@H](O)C[C@@H]2O1 (some centres undefined) [Latanoprost Lactol],scaled lipid accumulation score,[3],0.027
COc1cc2ncnc(Nc3cccc(Cl)c3)c2cc1OC [AG-1478 (Tyrphostin AG-1478)] [listing 1 of 2 here],scaled lipid accumulation score,[2],≤ 0
COc1cc2ncnc(Nc3ccc(Oc4ccccc4)cc3)c2cc1OC [Src Kinase Inhibitor I],scaled lipid accumulation score,[2],≤ 0
COc1cc2ncnc(Nc3ccc(Oc4ccccc4)cc3)c2cc1OC,scaled lipid accumulation score,[1],0.029
COc1cc2ncnc(Nc3cccc(Cl)c3)c2cc1OC [AG-1478 (Tyrphostin AG-1478)] [listing 2 of 2 here],scaled lipid accumulation score,[1],1.07 (active)
COc1cc2ncnc(Nc3ccc(Cl)cc3Cl)c2cc1OC [Ste11 MAPKKK Activation Inhibitor],scaled lipid accumulation score,[2],≤ 0
COc1cc2ncnc(Nc3cccc(Cl)c3)c2cc1OC [Tyrphostin AG 1478],scaled lipid accumulation score,[1],0.882 (active)
"COc1cc2ncnc(Nc3cccc(O)c3)c2cc1OC [WHI-P180, Hydrochloride]",scaled lipid accumulation score,[2],≤ 0
COc1cc2ncnc(Nc3cccc(Cl)c3)c2cc1OC,scaled lipid accumulation score,[4],≤ -0.016
same,scaled lipid accumulation score,[5],≤ -0.016
same,scaled lipid accumulation score,[6],≤ -0.016
same,scaled lipid accumulation score,[2],≤ 0
same,scaled lipid accumulation score,[1],0.749
same,scaled lipid accumulation score,library stock concentration: 14.2 mM,0.452
CCCCCCCCCCCCCCCCOC[C@H](COP(=O)([O-])OCC[N+](C)(C)C)SC(C)=O [2-thio-PAF],scaled lipid accumulation score,[3],≤ 0
CN1C(=O)C(c2c[nH]c3ccccc23)=C(c2c[nH]c3ccccc23)C1=O [Bisindolylmaleimide V],scaled lipid accumulation score,[3],≤ 0
same,scaled lipid accumulation score,[2],≤ 0
C[C@H]1[C@H](C)CC[C@]2(C(=O)O[C@@H]3O[C@H](CO[C@@H]4O[C@H](CO)[C@@H](O[C@@H]5O[C@H](C)[C@H](O)[C@@H](O)[C@H]5O)[C@H](O)[C@H]4O)[C@@H](O)[C@H](O)[C@H]3O)CC[C@]3(C)C(=CC[C@@H]4[C@@]5(C)C[C@@H](O)[C@H](O)[C@@](C)(CO)[C@@H]5CC[C@]43C)[C@H]12 [Asiaticoside],scaled lipid accumulation score,,≤ 0
Cn1c(Nc2ccc(C(F)(F)F)cc2)nc2cc(Oc3ccnc(-c4ncc(C(F)(F)F)[nH]4)c3)ccc21,scaled lipid accumulation score,[4],≤ -0.001
same,scaled lipid accumulation score,[5],≤ -0.003
same,scaled lipid accumulation score,[6],0.037
same,scaled lipid accumulation score,[2],0.031
same,scaled lipid accumulation score,[1],0.077 and 0.031
O=C1Cc2c([nH]c3ccc(Br)cc23)-c2ncccc2N1 [1-Azakenpaullone],scaled lipid accumulation score,[2],0.405
same,scaled lipid accumulation score,[1],0.808
CCCCCCCCCCCCCCCCOCC(COP(=O)([O-])OCC[N+](C)(C)C)OC (centres undefined) [1-Hexadecyl-2-methylglycero-3 PC],scaled lipid accumulation score,[3],0.043
COc1cc(C[C@@H](CO)[C@H](CO)Cc2ccc(O)c(OC)c2)ccc1O,scaled lipid accumulation score,[1],0.022
NC[C@H]1c(c2C[C@@H]([C@]3(C4)CC(CC45)CC(C5)C3)O1)ccc(O)c2O.Cl,scaled lipid accumulation score,[1],1.19 (active)
NC[C@@H]1O[C@H](C23CC4CC(CC(C4)C2)C3)Cc2c1ccc(O)c2O,scaled lipid accumulation score,[1],0.438
NC[C@@H]1O[C@H](c2ccccc2)Cc2c1ccc(O)c2O,scaled lipid accumulation score,[1],≤ 0
COc1ccc(C2CC(=O)c3c(O)cc(OC4OC(COC5OC(C)C(O)C(O)C5O)C(O)C(O)C4O)cc3O2)cc1OC (centres undefined) [Methyl-Hesperidin],scaled lipid accumulation score,[2],≤ 0
same,scaled lipid accumulation score,[1],≤ 0
CCCCC/C=C\C/C=C\C/C=C\C/C=C\CCCC(=O)OC(COCCCCCCCCCCCCCCCC)COP(=O)([O-])OCC[N+](C)(C)C (centres undefined) [Arachidonoyl PAF C-16],scaled lipid accumulation score,[3],≤ 0
O=C(c1ccc(F)cc1)C1CCN(CCCCc2ccccc2)CC1 [4-(4-Fluorobenzoyl)-1-(4-phenylbutyl)-piperidine oxalate],scaled lipid accumulation score,[1],0.378
"Cl.O[Si](CCCN1CCCCC1)(c1ccc(F)cc1)C1CCCCC1 (centres undefined) [Hexahydro-sila-difenidol hydrochloride, p-fluoro analog]",scaled lipid accumulation score,[1],0.956 (active)
CC1CCN(CCCC(=O)c2ccc(F)cc2)CC1,scaled lipid accumulation score,[1],≤ 0
CC1CCN(CCCC(=O)c2ccc(F)cc2)CC1 [Metylperon],scaled lipid accumulation score,[1],≤ 0
CC1CCN(CCCC(=O)c2ccc(F)cc2)CC1 [Melperone hydrochloride],scaled lipid accumulation score,[1],0.058
C[C@H]1[C@H](C)CC[C@]2(C(=O)O)CC[C@]3(C)C(=CC[C@@H]4[C@@]5(C)CC[C@H](O)C(C)(C)[C@@H]5CC[C@]43C)[C@H]12 [Ursolic acid],scaled lipid accumulation score,,0.053
C[C@H]1[C@H](C)CC[C@]2(C(=O)O)CC[C@]3(C)C(=CC[C@@H]4[C@@]5(C)CC[C@H](O)C(C)(C)[C@@H]5CC[C@]43C)[C@H]12 [Ursolic Acid],scaled lipid accumulation score,[2],0.013
same,scaled lipid accumulation score,[1],≤ 0
O=C1CC2(CCCC2)CC(=O)N1CCNCC1COc2ccccc2O1 (centres undefined),scaled lipid accumulation score,[1],≤ 0 and 0.017
CCCCC1C(=O)CCC2C(CC=CCCCC(=O)O)C(=O)CC12 (centres undefined) [Bicyclo Prostaglandin E2],scaled lipid accumulation score,[3],≤ 0
C=C(NC(=O)C(=C)NC(=O)c1csc(C2=N[C@@H]3c4csc(n4)[C@H]4NC(=O)c5csc(n5)[C@H]([C@](C)(O)[C@@H](C)O)NC(=O)[C@H]5CSC(=N5)/C(=C/C)NC(=O)[C@H]([C@@H](C)O)NC(=O)c5csc(n5)[C@]3(CC2)NC(=O)[C@H](C)NC(=O)C(=C)NC(=O)[C@H](C)NC(=O)[C@H]([C@@H](C)CC)N[C@@H]2C=Cc3c([C@H](C)O)cc(nc3[C@H]2O)C(=O)O[C@@H]4C)n1)C(N)=O [Thiostrepton],scaled lipid accumulation score,,1.19 (active)
COP(=O)(OC)OC(c1ccc(Cl)cc1)P(=O)(OC)OC (centres undefined),scaled lipid accumulation score,[1],≤ -0.001
COc1cc(C[C@H]2COC(=O)[C@@H]2Cc2ccc(O)c(OC)c2)ccc1O [Matairesinol],scaled lipid accumulation score,[3],≤ 0
CC1(C)CC(=O)c2c(ccc(C(=O)CC(N)CO)c2N)O1 (centres undefined),scaled lipid accumulation score,[1],1.03 (active)
CO/N=C(\C(=O)N[C@@H]1C(=O)N2C(C(=O)O)=C(CSc3nc(=O)c(O)nn3C)CS[C@H]12)c1csc(N)n1 [Ceftriaxone sodium trihydrate],scaled lipid accumulation score,library stock concentration: 3.1 mM,≤ 0
same,scaled lipid accumulation score,[1],≤ -0.027 and 0.254
CO/N=C(\C(=O)N[C@@H]1C(=O)N2C(C(=O)O)=C(CSc3nc(=O)c(O)nn3C)CS[C@H]12)c1csc(N)n1 [Ceftriaxone sodium],scaled lipid accumulation score,[1],≤ 0
N#Cc1c(-c2ccccc2)no[n+]1[O-] [Furoxan],scaled lipid accumulation score,library stock concentration: 26.7 mM,1 (active)
CCCCCC[C@@H]([C@@H](C)O)n1cnc2c(N)ncnc21 (racemic),scaled lipid accumulation score,library stock concentration: 18 mM,0.052
CC1(C)CCC(CN2CCN(c3ccc(C(=O)NS(=O)(=O)c4ccc(NCC5CCOCC5)c([N+](=O)[O-])c4)c(Oc4cnc5[nH]ccc5c4)c3)CC2)=C(c2ccc(Cl)cc2)C1,scaled lipid accumulation score,[2],≤ -0.009
same,scaled lipid accumulation score,[1],≤ 0
O=S(c1ccccc1)c1ccc2nnnn2n1 (centres undefined),scaled lipid accumulation score,[1],1.3 (active)
O=C1c2ccccc2-c2nc3nnnn3nc21 [PDK1/Akt/Flt Dual Pathway Inhibitor],scaled lipid accumulation score,[2],0.462
COC(=O)C1=CO[C@@H](O)[C@@H]2C(CO)=CC[C@H]12 [Genipin],scaled lipid accumulation score,[2],≤ 0
same,scaled lipid accumulation score,[1],0.019 and ≤ -0.028
CC(C)(C)C(=O)Oc1ccc(S(=O)(=O)Nc2ccccc2C(=O)NCC(=O)O)cc1 [Sivelestat sodium salt hydrate],scaled lipid accumulation score,[1],≤ -0.055
O=C(NOCC1CC1)c1cc(Br)c(F)c(F)c1Nc1ccc(I)cc1Cl,scaled lipid accumulation score,[1],≤ 0
CC(C)(C(=O)O)c1ccc(C(O)CCCN2CCC(C(O)(c3ccccc3)c3ccccc3)CC2)cc1 (centres undefined),scaled lipid accumulation score,[1],≤ 0
NC(=O)C(c1ccccc1)(c1ccccc1)[C@@H]1CCN(CCc2ccc3c(c2)CCO3)C1,scaled lipid accumulation score,[1],0.413
OC(CCN1CCCC1)(c1ccccc1)C1CCCCC1 (centres undefined) [Procyclidine hydrochloride],scaled lipid accumulation score,,0.092
same,scaled lipid accumulation score,library stock concentration: 6.2 mM,0.569
same,scaled lipid accumulation score,[1],0.484
CC(C)(C(=O)O)c1ccc(C(O)CCCN2CCC(C(O)(c3ccccc3)c3ccccc3)CC2)cc1 (centres undefined) [Fexofenadine hydrochloride],scaled lipid accumulation score,[1],≤ -0.07 and 0.008
c1ccc(C(O[C@@H]2CCCN(CCc3ccc4c(c3)OCO4)C2)c2ccccc2)cc1 [Zamifenacin fumarate],scaled lipid accumulation score,[1],0.194
Br.NC(=O)C(c1ccccc1)(c1ccccc1)[C@@H]1CCN(CCc2ccc3c(c2)CCO3)C1 [Darifenacin HBr],scaled lipid accumulation score,[1],1.03 (active)
NC(=O)C(c1ccccc1)(c1ccccc1)[C@@H]1CCN(CCc2ccc3c(c2)CCO3)C1 [Darifenacin HBr],scaled lipid accumulation score,[2],≤ 0
Br.NC(=O)C(c1ccccc1)(c1ccccc1)[C@@H]1CCN(CCc2ccc3c(c2)CCO3)C1,scaled lipid accumulation score,[1],0.88 (active)
CC(C)(C(=O)O)c1ccc(C(O)CCCN2CCC(C(O)(c3ccccc3)c3ccccc3)CC2)cc1 (centres undefined) [Fexofenadine HCl],scaled lipid accumulation score,,≤ 0
same,scaled lipid accumulation score,[2],≤ 0
same,scaled lipid accumulation score,[1],0.057
